Results: PubChem BioAssay (NCATS)
Several values for one entry are separate records, joined by “and”; a condition that tells them apart may be missing. Identical values can stand only once. Inconclusive results are not listed. Activity calls are given as the source filed them. Calls follow the shape of the dose curve; as a rule, active = well fitted curve in the direction sought with a large enough effect; inconclusive = small, poorly fitted or top-dose-only effect, or another doubt; inactive = no such curve, though single readings can be large; an effect the other way counts as inactive or inconclusive.

Legend:
[1] = biological target: Cellular tumor antigen p53 (Homo sapiens) (UniProt P04637); assay: Primary qHTS for small molecule compounds that upregulate eGFP-tagged delta133p53alpha (in N-terminal) cells. (AID 2060322); details: NCI-H358 eGFP-delta133p53alpha fluorescence, 24 h; activation: active compounds read high; also: nearly all actives have a fitted effect of over 75% in size; also: potency is read from the fitted curve at half-maximal effect;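 as to activation: cells pre-induced with doxycycline then dosed without doxycycline; series mostly up to about 56 µM; 0% = DMSO vehicle and 100% = reference activator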
Method in brief: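 NCI-H358 cells pre-induced 24 h with 10 ng/ml doxycycline for eGFP-delta133p53alpha, plated dox-free and exposed 24 h at 37C to titrated compounds. Fixed, Hoechst-stained; gated GFP peak intensity by laser scanning cytometry, normalized to DMSO (0%) and 57.5 uM 5-azacytidine (100%).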

[2] = biological target: Aldehyde dehydrogenase, mitochondrial (Homo sapiens) (UniProt P05091); assay: qHTS for Inhibitors of the Aldehyde Dehydrogenase Family (ALDH2) Primary screen (AID 2061308);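 also: plate controls were vehicle for no effect and reference inhibitor for full effect; nearly all actives have a fitted effect of over 55% in size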
[3] = biological target: Retinaldehyde dehydrogenase 3 (Homo sapiens) (UniProt P47895); assay: qHTS for Inhibitors of the Aldehyde Dehydrogenase Family (ALDH1A3) Validation screen (AID 2061312); also: % is scaled to controls: 0 for no effect and ±100 for the full control effect; nearly all actives have a fitted effect of over 45% in size
[4] = biological target: Retinaldehyde dehydrogenase 3 (Homo sapiens) (UniProt P47895); assay: qHTS for Inhibitors of the Aldehyde Dehydrogenase Family (ALDH1A3) Primary screen (AID 2061315);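 also: plate controls were DMSO vehicle for no effect and reference inhibitor for full effect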
[5] = BET inhibitor-based combinations targeting novel dependencies in MECOM-rearranged (r) AML: SET-2 cell line (AID 2202231); details: SET-2 AML cells viability, CellTiter-Glo luminescence, 48 h; viability: active compounds read low, concentration not given here; also: nearly all actives have a fitted effect of over 35% in size; also: potency is read from the fitted curve at half-maximal effect;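 as to viability: plate controls were DMSO treated cells for no effect and wells without cells for full effect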
Method in brief: (§1)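 500 cells/well; 11-pt dose curve; 48 h, standard incubator; CellTiter-Glo luminescence after 15 min RT; DMSO/empty-well normalization; AUC plus Z-AUC (mean-centered within each line).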

[6] = BET inhibitor-based combinations targeting novel dependencies in MECOM-rearranged (r) AML: OCI-AML3 cell line (AID 2202232); details: Potency: OCI-AML3 viability; also: nearly all actives have a fitted effect of over 35% in size; also: potency is read from the fitted curve at half-maximal effect
Method in brief: as §1

[7] = BET inhibitor-based combinations targeting novel dependencies in MECOM-rearranged (r) AML: MV-4-11 cell line (AID 2202233); also: nearly all actives have a fitted effect of over 45% in size; also: potency is read from the fitted curve at half-maximal effect
Method in brief: (§2)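 Cells were plated at 500 per well and exposed to each drug across an 11-point dose range for 48 hr at standard incubator conditions. Viability was read by CellTiter-Glo luminescence, and activity was expressed as AUC and per-cell-line Z-transformed AUC.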

[8] = BET inhibitor-based combinations targeting novel dependencies in MECOM-rearranged (r) AML: HNT-34 cell line (AID 2202234); also: nearly all actives have a fitted effect of over 35% in size; also: potency is read from the fitted curve at half-maximal effect
Method in brief: as §2

[9] = BET inhibitor-based combinations targeting novel dependencies in MECOM-rearranged (r) AML: AML-191 cell line (AID 2202236; also: nearly all actives have a fitted effect of over 35% in size; also: potency is read from the fitted curve at half-maximal effect)
Method in brief: as §1

[10] = BET inhibitor-based combinations targeting novel dependencies in MECOM-rearranged (r) AML: AML-194 cell line (AID 2202237; also: nearly all actives have a fitted effect of over 40% in size; also: potency is read from the fitted curve at half-maximal effect)
Method in brief: as §1

[11] = BET inhibitor-based combinations targeting novel dependencies in MECOM-rearranged (r) AML: UCSD-AML1 cell line (AID 2202235); also: nearly all actives have a fitted effect of over 40% in size; also: potency is read from the fitted curve at half-maximal effect
Method in brief: as §2

Cellular tumor antigen p53 (Homo sapiens), sequence (P04637 whole entry, looked up): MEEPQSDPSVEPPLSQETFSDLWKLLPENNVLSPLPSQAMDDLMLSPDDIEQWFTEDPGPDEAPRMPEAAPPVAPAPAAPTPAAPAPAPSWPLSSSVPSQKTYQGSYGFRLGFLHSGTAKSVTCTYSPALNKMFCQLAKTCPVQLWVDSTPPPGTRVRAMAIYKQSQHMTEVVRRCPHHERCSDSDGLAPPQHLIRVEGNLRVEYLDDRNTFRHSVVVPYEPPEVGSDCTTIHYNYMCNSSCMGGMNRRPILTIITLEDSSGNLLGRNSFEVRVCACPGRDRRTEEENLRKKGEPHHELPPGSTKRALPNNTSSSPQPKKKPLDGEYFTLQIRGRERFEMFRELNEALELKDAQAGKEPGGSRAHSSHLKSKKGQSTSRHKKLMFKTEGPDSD

Fc1ccc(-c2cncc(CN3CCN(c4cccc5c4OCCO5)CC3)c2)cc1
inactive: activation [1] -10% | Potency [2] | Potency [3] | Potency [4]

O=C(NCCN1CCC(n2c(=O)[nH]c3ccccc32)CC1)c1cc2cc(F)ccc2[nH]1
inactive: activation [1] 23.9% | Potency [2] | Potency [3] | Potency [4]

COc1ccccc1Oc1c(NS(=O)(=O)c2ccc(C)cn2)nc(-c2ccncc2)nc1OC
inactive: activation [1] 20% | Potency [2] | Potency [3] | Potency [4]

COC(=O)c1ccc2c(c1)nc(NC(=O)c1ccccc1)n2CCCc1ccccc1
inactive: activation [1] -10% | Potency [2] | Potency [3] | Potency [4]

COc1ccc(CN2CCN(C(=O)CCNC(=O)c3ccc(C(C)(C)C)cc3)CC2)cc1
inactive: activation [1] -7.16% | Potency [2] | Potency [3] | Potency [4]

Cc1onc(-c2c(Cl)cccc2Cl)c1CC(=O)NCc1ccc(OCC(F)(F)F)nc1
inactive: activation [1] -9.07% | Potency [2] | Potency [3] | Potency [4]

CCCNCCOc1ccc(NC(=O)c2c[nH]c3c2C(=O)CCC3)cc1F
inactive: activation [1] -0.955% | Potency [2] | Potency [3] | Potency [4]

NCc1c[nH]c(=S)n1C1CCc2c(F)cc(F)cc2C1 (stereo unspecified)
inactive: activation [1] -0.477% | Potency [2] | Potency [3] | Potency [4]

Cc1ccccc1CN1CCn2c1nc1c(c2=O)CN(Cc2ccccc2)CC1
inactive: activation [1] 0.477% | Potency [2] | Potency [3] | Potency [4]

COc1cccc(CN(C(=O)CC(C)(C)C)C2CC(C(=O)N3CCNCC3)N(Cc3ccc4c(c3)OCO4)C2)c1 (stereo unspecified)
inactive: activation [1] -10% | Potency [2] | Potency [3] | Potency [4]

Cc1ccc2[nH]c(=O)c(C3=NN(C(=O)CCC(=O)O)C(c4ccc(Br)cc4)C3)c(-c3ccccc3)c2c1 (stereo unspecified)
inactive: activation [1] -22.4% | Potency [2] | Potency [3] | Potency [4]

CC(C)S(=O)(=O)NC[C@H](C)c1ccc(-c2ccc(CCNS(C)(=O)=O)cc2)cc1
inactive: activation [1] -5.73% | Potency [2] | Potency [3] | Potency [4]

O=C(CCc1nnc2n(Cc3ccc(Cl)cc3)c(=O)c3ccccc3n12)NCCC1=CCCCC1
inactive: activation [1] 4.3% | Potency [2] | Potency [3] | Potency [4]

CC1(C)[C@H]2C[C@H](C/C=C\CCCC(=O)O)[C@@H](NC(=O)c3csc4ccc(O)cc34)[C@@H]1C2
inactive: activation [1] -4.77% | Potency [2] | Potency [3] | Potency [4]

CC[C@H]1OC(=O)[C@H](C)[C@@H](O[C@H]2C[C@@](C)(OC)[C@@H](O)[C@H](C)O2)C(C)[C@@H](O[C@@H]2O[C@H](C)C[C@H](N(C)C)[C@H]2O)[C@](C)(O)C[C@@H](C)CN(C)[C@H](C)[C@@H](O)[C@]1(C)O (stereo partly specified)
inactive: activation [1] -5.73% | Potency [2] | Potency [3] | Potency [4]

O=C(NCc1cccc(O)c1)c1cc2cc(F)ccc2[nH]1
inactive: activation [1] 0% | Potency [2] | Potency [3] | Potency [4]

Cc1cc(CN)cc(C)c1NC(=O)c1ccc(-c2cc(Cl)ccc2Cl)o1
inactive: activation [1] 6.68% | Potency [2] | Potency [3] | Potency [4]

CC(C)CCNC(=O)c1ccc2c(c1)nc(Nc1n[nH]c3ccc(-c4ccccc4OC(F)(F)F)cc13)n2C1CCC(O)CC1 (stereo unspecified)
inactive: activation [1] 6.21% | Potency [2] | Potency [3] | Potency [4]

CC[N+]1(C/C2=C/CCCCCC2)CCC(NC(=O)C2c3cc(Cl)ccc3Oc3ccc(Cl)cc32)CC1 (stereo unspecified)
inactive: activation [1] 28.6% | Potency [2] | Potency [3] | Potency [4]

CCCC(Nc1nc(-c2ccc(NC(=O)NCC)c(OC)c2)ncc1C)c1cccnc1 (stereo unspecified)
inactive: activation [1] -2.86% | Potency [2] | Potency [3] | Potency [4]

CC1(C)CCC(C)(C)c2cc([C@@H](O)C(=O)Nc3ccc(C(=O)O)cc3F)ccc21
inactive: activation [1] -4.77% | Potency [2] | Potency [3] | Potency [4]

CCOc1cc2c(c(F)c1OCC)C(=N)N(CC(=O)c1cc(N3CCOCC3)c(OC)c(C(C)(C)C)c1)C2
active: Potency [5] 16.6 µM | Potency [6] 16.6 µM | Potency [7] 8.33 µM | Potency [8] 8.33 µM | Potency [9] 16.6 µM | Potency [10] 10.5 µM
inactive: activation [1] -9.71% | Potency [2] | Potency [3] | Potency [4]

CC(=O)Nc1ccc([C@H](C)C(=O)Nc2ncc(C(C)C)s2)cc1
active: Potency [1] 3.06 µM and 2.69 µM | Potency [5] 3.32 µM | Potency [6] 7.42 µM | Potency [7] 5.25 µM | Potency [8] 3.32 µM | Potency [11] 3.32 µM | Potency [9] 1.86 µM | Potency [10] 2.95 µM
inactive: Potency [2] | Potency [3] | Potency [4]

COc1cc2c(cc1OC)CN(CCc1ccc(NC(=O)c3cccc4c(=O)c5cccc(OC)c5[nH]c34)cc1)CC2
inactive: activation [1] -17.9% | Potency [2] | Potency [3] | Potency [4] | viability [5] 111% | Potency [6] | Potency [7] | Potency [8] | Potency [11] | Potency [9]

Cc1c(-c2ccnn2C)cc(C(=O)NCc2ccc(S(C)(=O)=O)cn2)c(=O)n1-c1cccc(C(F)(F)F)c1
inactive: activation [1] -2.86% and -5.25% | Potency [2] | Potency [3] | Potency [4] | viability [5] 103% | Potency [6] | Potency [7] | Potency [8] | Potency [11] | Potency [9] | Potency [10]
